Values without a mark were called inactive.

Experiment [1] deals with Sporothrix brasiliensis CBS 133006. As to the kind of experiment: growth inhibition relative to untreated control; higher = more growth inhibition (more antifungal activity), active = 80 or more; extreme values may be limits of the assay. The note with it: 1 µM; 48 h. An outline of the steps: (§1)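 Library compounds at a final 1 μM were incubated with yeast-form cells of the reference isolates (1 x 10^5 CFU/ml) for 48 h at 35°C in 5% CO2. Growth was judged by inverted light microscopy and measured spectrophotometrically in quadruplicate runs. Values give percent growth inhibition relative to untreated cells.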

Experiment [2] concerns Sporothrix schenckii ATCC 32286. Described as above. The note with it: 1 µM; 48 h. An outline of the steps:
as §1

Regarding `CO/N=C(\C(=O)OC)c1ccccc1CO/N=C(\C)c1cccc(C(F)(F)F)c1`, the growth inhibition in experiment [1] was 96.8% (active); in experiment [2] it was 40%.
With `O=C1O[C@@H](CO)CN1c1cc(F)c(C2=CCN(Cc3ccccc3)CC2)c(F)c1`, the growth inhibition was 6.75% in experiment [1] and 0.5% in experiment [2].
For the molecule `Cc1nn(Cc2ccccc2)c(Cl)c1C(=O)NC1CCCCCC1`, the growth inhibition in experiment [1] is 21.5%; in experiment [2], 3%.
As to `O=C1O[C@@H](COc2ccon2)CN1c1cc(F)c(C2=CCN(Cc3ccccc3)CC2)c(F)c1`, the figures for the growth inhibition in experiment [1] and in experiment [2] were 2% and 0%, respectively.
With `Cc1nn(C)c(C)c1NS(=O)(=O)c1c(Cl)cc(-c2ccnc(N3CCNCC3)c2)cc1Cl`, the growth inhibition was 15.2% in experiment [1] and 17.5% in experiment [2].
With `Cc1cccc(C(=O)Nc2ccnc(N(C)C3CCN(CC(C)C)CC3)c2)c1`, the growth inhibition in experiment [1] is 5.5%; in experiment [2], 9%.
For `CO[C@@H]1CN(c2ccc(C#CC3(O)CN4CCC3CC4)c(Cc3ccccc3)n2)C[C@H]1O` (stereo partly drawn), the results for the growth inhibition in experiment [1] and in experiment [2] were 9.75% and 5.5%, respectively.
Turning to `CC1(C)OB(O)c2ccc(C3=NOC(c4cc(Cl)c(F)c(Cl)c4)(C(F)(F)F)C3)cc21` (stereo not drawn), the growth inhibition in experiment [1] was 0.5%; in experiment [2], 18%.
For the molecule `Cc1cc(C2=NOC(c3cc(Cl)c(F)c(Cl)c3)(C(F)(F)F)C2)ccc1C(=O)NCc1ccc2c(c1)C(C)(C)OB2O` (stereo not drawn), the growth inhibition is 14.5% in experiment [1] and 18.2% in experiment [2].
Turning to `CO/C=C(/C(=O)OC)c1ccccc1Oc1cc(Oc2ccccc2C#N)ncn1`, the growth inhibition in experiment [1] was 95.5% (active); in experiment [2], 27.5%.
Consider `Nc1c2c(nc3sc4c(c13)CCCC4)CCCC2`, for which the growth inhibition is 6.75% in experiment [1] and 17% in experiment [2].
As to `CC1COC(Cn2cncn2)(c2ccc(Oc3ccc(Cl)cc3)cc2Cl)O1` (stereo not drawn), the values for the growth inhibition in experiment [1] and in experiment [2] were 97% (active) and 70.2%, respectively.
`CCc1nn(C)c(C(=O)NCc2ccc(Oc3ccc(C)cc3)cc2)c1Cl`: the growth inhibition in experiment [1] is 93.2% (active); in experiment [2], 96.5% (active).
On the same counts, the results for `CC(C)(C)C(O)C(Oc1ccc(-c2ccccc2)cc1)n1cncn1` (stereo not drawn) are 67.5% and 61.8%.

Values taken from the supplement of paper PMC7556523.
